# According to PubChem BioAssay:
# Values without a mark were called inactive. The source made the active and inactive calls. Unless noted, no stated cut-off is given here; in the data, active means inhibition above about 44%; inactive means the rest.
# Target: Nuclear receptor subfamily 5 group A member 2 (Homo sapiens) (UniProt O00482)
# Experiment: NR5A2 activity suppression in reporter cells – cell-based, luminescence, confirmation (AID 651613; in the data active means inhibition above about 42%;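 further: HEK293T cells co-transfected with LRH-1 and StAR promoter luciferase reporter; 0% = vehicle wells and 100% = parental cells lacking receptor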)
# Details: cell-based LRH-1 luciferase reporter, inverse agonism; at 3.6 µM; active compounds read high
# Sequence of Nuclear receptor subfamily 5 group A member 2 (Homo sapiens) (O00482 whole entry, looked up): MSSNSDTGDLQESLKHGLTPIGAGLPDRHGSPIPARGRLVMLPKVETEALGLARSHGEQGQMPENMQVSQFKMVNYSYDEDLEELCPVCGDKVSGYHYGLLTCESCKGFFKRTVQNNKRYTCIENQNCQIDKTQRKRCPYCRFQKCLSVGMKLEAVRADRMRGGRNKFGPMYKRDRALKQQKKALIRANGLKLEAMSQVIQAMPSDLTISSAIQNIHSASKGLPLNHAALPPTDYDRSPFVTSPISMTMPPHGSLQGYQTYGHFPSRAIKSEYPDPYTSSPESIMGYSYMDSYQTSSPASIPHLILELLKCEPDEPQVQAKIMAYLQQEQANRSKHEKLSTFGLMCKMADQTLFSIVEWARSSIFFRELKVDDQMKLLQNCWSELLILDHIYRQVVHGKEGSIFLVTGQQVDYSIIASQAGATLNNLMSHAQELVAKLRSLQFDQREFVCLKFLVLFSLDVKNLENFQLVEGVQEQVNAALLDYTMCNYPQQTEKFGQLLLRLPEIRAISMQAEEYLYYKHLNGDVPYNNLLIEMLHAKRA
row,SMILES,inhibition
1,CCOC(=O)CC1CCCCN1C(=O)c1cc(COc2cccc3cnccc23)on1 (stereo not given),58.9% (active)
2,O=C(OCC(=O)N1CCN(c2ccccc2)CC1)c1ccc2ccccc2n1,33%
3,Cc1no[n+]([O-])c1COc1ccc(/C=C2\NC(=S)NC2=O)cc1,48.3% (active)
4,CS(=O)(=O)c1ccc(-c2cc(NC=O)c3ncc(-c4ccc(F)cc4)n3c2)cc1,56% (active)
5,O=C(Cn1ncc(Cl)c(Cl)c1=O)Nc1ccc2c(c1)OCO2,38.1%
6,CCOc1ccc(NC(=O)Cn2cc(C(C)=O)c3ccccc32)cc1,78.3% (active)
7,COc1ccccc1NC(=O)c1ccc(NC(=O)CSc2nnnn2C)cc1,59% (active)
8,COc1ccc(C2=Nn3c(nnc3-c3ccccc3F)SC2)cc1OC1CCOC1 (stereo not given),75% (active)
9,COC(=O)c1ccc([C@H](NC(=O)c2ccco2)[C@]2(C)C[C@H]2C2CCCCC2)cc1,30.3%
10,CCCCNC(=O)COC(=O)c1c2c(nc3ccccc13)/C(=C/c1cccs1)CC2,58% (active)
11,CC(=NNC(=S)N1CCN(c2ccccn2)CC1)c1nccs1,91.2% (active)
12,CCCC(=O)N1CCN(c2ccc(NC(=O)c3ccc([N+](=O)[O-])o3)cc2)CC1,52.9% (active)
13,Cn1c(CN2CCN(c3ccc(Cl)cc3)CC2)nc2ccccc21,32.9%
14,COc1ccc(Oc2ccc(NC(=O)c3ccccc3C)cc2)cc1,38.8%
15,Cc1cc(C)nc(SCC(=O)Nc2ccc(N3CCOCC3)c(Cl)c2)n1,67.5% (active)
16,O=[N+]([O-])c1cc2ncccc2c2ncccc12,56.2% (active)
17,Cc1cccc(NC(=O)CSc2nc3[nH]ncc3c(=O)[nH]2)c1C,56.4% (active)
18,COc1ccc(CCNC(=O)CN2C(=O)NC3(CCCCC3)C2=O)cc1,53.9% (active)
19,COc1cc(/C=N/n2nnnc2N)ccc1OCc1c(C)no[n+]1[O-],54.4% (active)
20,CC(=O)C1=C(c2ccc(Br)cc2)C(=O)c2ccccc2C1=O,101% (active)

row,SMILES,inhibition
1,CCn1c2ccccc2c2cc(C3C(C#N)=C(N)Oc4n[nH]c(COC)c43)ccc21 (stereo not given),50.8% (active)
2,COc1ccc(Br)cc1/C=C/C(=O)c1ccc(NC(C)=O)cc1,95% (active)
3,COc1cc2c(cc1OC)-c1c(OC)c(OC)cc3ccnc(c13)C2=O,68.4% (active)
4,COc1cc2nc(/C=C/c3cc(OC)c(OC)c(OC)c3)sc2cc1SC,45.1% (active)
5,COc1cc(/C=N/Nc2snc(SC)c2C#N)ccc1O,28.3%
6,O=C(CCl)Nc1cccc2ncccc12,61.7% (active)
7,CC1(C(=O)NCc2ccco2)Cc2c(-c3cccc(C(N)=O)c3)ccnc2O1 (stereo not given),57.9% (active)
8,CNc1c2cccc(C)c2nc2c(C(=O)NCCN(C)C)cccc12,109% (active)
9,COc1cc(NC(=O)CCl)ccc(=O)c1,64.7% (active)
10,CCOc1ccc(CCNC(=O)COC(=O)c2ccc(OC)c(OC)c2OC)cc1OCC,53.8% (active)
11,O=[N+]([O-])c1ccc(N2CCCCC2)cc1N1CCOCC1,54.3% (active)
12,COc1ccc(/C=C2/C(=O)OCc3cc(OC)c(OC)cc32)cc1,56.4% (active)
13,COc1cc2c(OC(C)=O)c3c(c(-c4ccc5c(c4)OCO5)c2cc1OC)C(=O)OC3,35.4%
14,COc1ccc(S(=O)(=O)Nc2ccc(CC#N)cc2)cc1,31.7%
15,Cc1cc(Br)ccc1NC(=O)CSc1nnc(CN2CCOCC2)n1C,47.8% (active)
16,Cc1cc(C)nc(-n2nc(C)cc2Nc2ccccc2)n1,35.7%
17,CCn1nnnc1SCC(=O)N(C)C1CCS(=O)(=O)C1 (stereo not given),47.9% (active)
18,CC(C)n1c(SCC(=O)Nc2ccc(N3CCOCC3)cc2)nnc1-c1ccco1,55.5% (active)
19,CC(=O)Nc1sc2c(c1-c1nc3ccccc3s1)CN(C(C)C)CC2,66.4% (active)
20,COc1cccc(C(=O)COc2cccc(NC(=O)c3cccc([N+](=O)[O-])c3)c2)c1,62.4% (active)

# Target: Steroidogenic factor 1 (Homo sapiens) (UniProt Q13285)
# Experiment: inverse agonism at SF1 nuclear receptor – cell-based, luminescence, high throughput, counter-screen for LRH-1 inverse agonist project (AID 651614);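 further: cells cotransfected with StAR promoter reporter and SF1 expression vector; 0% = vehicle on cells with receptor and 100% = vehicle on cells lacking receptor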
# Details: cell-based SF1 luciferase reporter, at 3.6 µM, active compounds read high
# Sequence of Steroidogenic factor 1 (Homo sapiens) (Q13285 whole entry, looked up): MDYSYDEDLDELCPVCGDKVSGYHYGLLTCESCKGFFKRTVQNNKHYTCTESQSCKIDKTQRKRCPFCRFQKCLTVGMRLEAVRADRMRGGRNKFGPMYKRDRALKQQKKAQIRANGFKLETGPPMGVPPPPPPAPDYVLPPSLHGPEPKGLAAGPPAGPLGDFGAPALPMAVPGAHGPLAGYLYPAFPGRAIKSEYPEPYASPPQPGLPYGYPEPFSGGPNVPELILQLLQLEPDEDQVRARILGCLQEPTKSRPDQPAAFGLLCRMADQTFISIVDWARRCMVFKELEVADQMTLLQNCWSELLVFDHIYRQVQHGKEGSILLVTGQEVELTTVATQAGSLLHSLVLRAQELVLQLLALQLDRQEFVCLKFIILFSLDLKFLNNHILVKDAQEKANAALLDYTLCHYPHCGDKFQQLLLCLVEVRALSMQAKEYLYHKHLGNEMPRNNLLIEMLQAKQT
row,SMILES,inhibition
1,CCOC(=O)CC1CCCCN1C(=O)c1cc(COc2cccc3cnccc23)on1 (stereo not given),62.1% (active)
2,O=C(OCC(=O)N1CCN(c2ccccc2)CC1)c1ccc2ccccc2n1,22.3%
3,Cc1no[n+]([O-])c1COc1ccc(/C=C2\NC(=S)NC2=O)cc1,45.9% (active)
4,CS(=O)(=O)c1ccc(-c2cc(NC=O)c3ncc(-c4ccc(F)cc4)n3c2)cc1,55% (active)
5,O=C(Cn1ncc(Cl)c(Cl)c1=O)Nc1ccc2c(c1)OCO2,47.4% (active)
6,CCOc1ccc(NC(=O)Cn2cc(C(C)=O)c3ccccc32)cc1,73.8% (active)
7,COc1ccccc1NC(=O)c1ccc(NC(=O)CSc2nnnn2C)cc1,55.5% (active)
8,COc1ccc(C2=Nn3c(nnc3-c3ccccc3F)SC2)cc1OC1CCOC1 (stereo not given),78.2% (active)
9,COC(=O)c1ccc([C@H](NC(=O)c2ccco2)[C@]2(C)C[C@H]2C2CCCCC2)cc1,21.1%
10,CCCCNC(=O)COC(=O)c1c2c(nc3ccccc13)/C(=C/c1cccs1)CC2,26.4%
11,CC(=NNC(=S)N1CCN(c2ccccn2)CC1)c1nccs1,79.4% (active)
12,CCCC(=O)N1CCN(c2ccc(NC(=O)c3ccc([N+](=O)[O-])o3)cc2)CC1,55.4% (active)
13,Cn1c(CN2CCN(c3ccc(Cl)cc3)CC2)nc2ccccc21,52.9% (active)
14,COc1ccc(Oc2ccc(NC(=O)c3ccccc3C)cc2)cc1,40.1%
15,Cc1cc(C)nc(SCC(=O)Nc2ccc(N3CCOCC3)c(Cl)c2)n1,59.8% (active)
16,O=[N+]([O-])c1cc2ncccc2c2ncccc12,53.1% (active)
17,Cc1cccc(NC(=O)CSc2nc3[nH]ncc3c(=O)[nH]2)c1C,52.2% (active)
18,COc1ccc(CCNC(=O)CN2C(=O)NC3(CCCCC3)C2=O)cc1,54% (active)
19,COc1cc(/C=N/n2nnnc2N)ccc1OCc1c(C)no[n+]1[O-],42.6%
20,CC(=O)C1=C(c2ccc(Br)cc2)C(=O)c2ccccc2C1=O,78.1% (active)

row,SMILES,inhibition
1,CCn1c2ccccc2c2cc(C3C(C#N)=C(N)Oc4n[nH]c(COC)c43)ccc21 (stereo not given),51.7% (active)
2,COc1ccc(Br)cc1/C=C/C(=O)c1ccc(NC(C)=O)cc1,94.5% (active)
3,COc1cc2c(cc1OC)-c1c(OC)c(OC)cc3ccnc(c13)C2=O,59% (active)
4,COc1cc2nc(/C=C/c3cc(OC)c(OC)c(OC)c3)sc2cc1SC,58.6% (active)
5,COc1cc(/C=N/Nc2snc(SC)c2C#N)ccc1O,44.1% (active)
6,O=C(CCl)Nc1cccc2ncccc12,60.9% (active)
7,CC1(C(=O)NCc2ccco2)Cc2c(-c3cccc(C(N)=O)c3)ccnc2O1 (stereo not given),59.3% (active)
8,CNc1c2cccc(C)c2nc2c(C(=O)NCCN(C)C)cccc12,98% (active)
9,COc1cc(NC(=O)CCl)ccc(=O)c1,68.2% (active)
10,CCOc1ccc(CCNC(=O)COC(=O)c2ccc(OC)c(OC)c2OC)cc1OCC,55.5% (active)
11,O=[N+]([O-])c1ccc(N2CCCCC2)cc1N1CCOCC1,54.9% (active)
12,COc1ccc(/C=C2/C(=O)OCc3cc(OC)c(OC)cc32)cc1,57.9% (active)
13,COc1cc2c(OC(C)=O)c3c(c(-c4ccc5c(c4)OCO5)c2cc1OC)C(=O)OC3,36.2%
14,COc1ccc(S(=O)(=O)Nc2ccc(CC#N)cc2)cc1,29.7%
15,Cc1cc(Br)ccc1NC(=O)CSc1nnc(CN2CCOCC2)n1C,42.5%
16,Cc1cc(C)nc(-n2nc(C)cc2Nc2ccccc2)n1,19.6%
17,CCn1nnnc1SCC(=O)N(C)C1CCS(=O)(=O)C1 (stereo not given),48.1% (active)
18,CC(C)n1c(SCC(=O)Nc2ccc(N3CCOCC3)cc2)nnc1-c1ccco1,45.7% (active)
19,CC(=O)Nc1sc2c(c1-c1nc3ccccc3s1)CN(C(C)C)CC2,61.1% (active)
20,COc1cccc(C(=O)COc2cccc(NC(=O)c3cccc([N+](=O)[O-])c3)c2)c1,59.3% (active)
